Screening results as filed in PubChem.
Only some compounds are listed: those with a hit (about 19% of all), similar ones and a draw of the others.
SW480 rereplic = inducers of DNA re-replication in SW480 colon cancer cells | Potency, µM (series often up to 46.1 µM), for the others: at the highest dose re-replication activation, usual class: activators | actives 1.8% (n = 340,000) | SW480 DNA re-replication, Hoechst DNA content imaging, 48 h; also: potency is read from the fitted curve at half-maximal effect; % of control where 0% means no effect; nearly all actives have a fitted effect of over 55% in size
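First, 250 cells per well were seeded. Next, compound or vehicle (23 nL) was pinned in, plates sat 48 hr at 37 C. Finally Hoechst was added for 40 min before fluorescence scanning.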
TDP1 cell noCPT = qHTS for Inhibitors of human tyrosyl-DNA phosphodiesterase 1 (TDP1): qHTS in cells in absence of CPT | DT40 Tdp1-/- hTDP1 cells, no CPT, ATP luminescence, 48 h | Potency, µM (doses to about 46.2 µM), without a hit: top-dose activity change, negative = growth inhibition, most hits filed as inhibitors | actives 15% (n = 420,000) | AID 686978, 2013; also: potency is read from the fitted curve at half-maximal effect; % is scaled to controls: 0 for no effect and ±100 for the full control effect; nearly all actives have a fitted effect of over 55% in size
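Chicken DT40 Tdp1-/- cells stably complemented with human TDP1 were seeded at 400 cells/well with DMSO in place of 20 nM camptothecin. After compound pinning, cells grew at least 48 hr at 37 °C; viability read by CellTiter-Glo luminescence.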
DT40 TDP1 CPT = DT40-hTDP1 cell growth loss with CPT; AID 686979; Potency, µM (series often up to 46.2 µM), for inactives: at the highest dose activity change, negative = growth inhibition, usual class: inhibitors; chicken DT40 Tdp1-/-;hTDP1 cells + 20 nM CPT, ATP luminescence, 48 h; actives 12% (n = 420,000); also: potency is read from the fitted curve at half-maximal effect; % is scaled to controls: 0 for no effect and ±100 for the full control effect; nearly all actives have a fitted effect of over 55% in size
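Chicken DT40 Tdp1-/- cells complemented with human TDP1, 400 cells/well, exposed to compounds plus 20 nM camptothecin for at least 48 h at 37 C; viability read as ATP content by CellTiter-Glo luminescence.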
IL1B secr inh = inflammasome signaling inhibition, IL-1 beta readout. THP-1 LPS/ATP IL-1B secretion, AlphaLISA, 16 h; hits give low values. activity change, % at 57.5 µM. actives 4.7% (n = 360,000); in the data active = activity change below about -50%; inconclusive = mostly about -30% to -49%; also: % is scaled to controls: 0 for no effect and ±100 for the full control effect
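THP-1 cells pretreated 1 hr with compounds (up to 57.5 uM final), then stimulated with LPS (250 ng/mL final) plus ATP (1.25 mM final); secreted IL-1B measured by AlphaLISA after 16 hr, decreased signal indicating inhibition.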
Chronic BCR inh = inhibitors of chronic active B-cell receptor signaling; actives 0.05% (n = 340,000); Potency, µM (titrated, usually from 46.1 µM), for inactives: top-dose activity change, negative = inhibition, usual class: inhibitors; ABC-DLBCL IkBa-CBG/CBR reporter, luminescence ratio, 4 h; AID 493014; active = well fitted inhibition curve with a large enough effect in the signal ratio, with a control signal flat, not every such curve was filed as active; inconclusive = small, poorly fitted or top-dose-only effect, or effect the other way, or a change in a side signal; the % refers to the signal ratio;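 also: potency is read from the fitted curve at half-maximal effect; plate controls were basal doxycycline-induced cells for no effect and cells given 10 µM MG132 for full effect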
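TMD8 human ABC-DLBCL cells with doxycycline-inducible IκBα–green luciferase fusion and unfused red luciferase, in 0.5% FBS medium; compounds up to 46 uM, 4 h at 37C. Green/red luminescence ratio, filter-overlap corrected, fitted to concentration-response curves.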
MCF10A rerep = induces DNA re-replication in MCF 10a normal breast cells. MCF 10A DNA re-replication, Hoechst nuclear intensity, 48 h. Potency, µM (highest dose often 46.1 µM), without a hit: top-dose activity, positive = re-replication, most hits filed as activators. actives 2.9% (n = 350,000); also: potency is read from the fitted curve at half-maximal effect; % of control where 0% means no effect; nearly all actives have a fitted effect of over 50% in size
Active calls of the source: *; ? = inconclusive; · = no result given. Unless noted, calls follow the shape of the dose curve; as a rule, active = well fitted curve in the direction sought with a large enough effect; inconclusive = small, poorly fitted or top-dose-only effect, or another doubt; inactive = no such curve, though single readings can be large; an effect the other way counts as inactive or inconclusive.

SMILES	SW480 rereplic	TDP1 cell noCPT	DT40 TDP1 CPT	IL1B secr inh	Chronic BCR inh	MCF10A rerep
CN(CC(CC(=O)Nc1nncs1)c1ccccc1)S(=O)(=O)c1ccc(Br)cc1 (configuration not stated)	5.8%	?	16.4µM*	31.9	?	8.0%
COc1ccccc1NC(=O)CN1CCN(C2c3ccccc3-c3ccccc32)CC1	?	20.6µM*	18.4µM*	15.6	10.9%	5.8µM*
CCOC(=O)c1c(-c2ccc(OC)c(OC)c2)csc1NC(=O)C1CCCO1 (configuration not stated)	0.0%	?	?	-66.8*	?	-10.5%
CC1CC1C(=O)OCC(=O)NNC(=O)c1ccc([N+](=O)[O-])cc1 (configuration not stated)	-2.6%	9.0%	10.6%	15.8	-0.1%	-5.0%
CN(c1ccc(C(=O)N2CCN(Cc3ccc4c(c3)OCO4)CC2)cc1)S(C)(=O)=O	-56.0%	-28.6%	-8.0%	0.4	-0.7%	-14.5%
COCCNC(=O)c1oc2ccc3c(c2c1C)C(O)CC(C)(C)O3 (configuration not stated)	-3.0%	11.3%	1.0%	10.8	0.4%	-2.6%
O=C(OCc1cc(=O)n2nc(C3CC3)sc2n1)c1cccc(NC(=O)c2ccccc2Cl)c1	·	20.6µM*	20.6µM*	·	·	·
Cn1cc(CN2C[C@H]3CC[C@H]2C3)c(-c2ccccc2F)n1	3.2%	?	-20.0%	-15.5	0.7%	12.9%
O=C(N/N=C/c1sc2ccccc2c1O)c1cccc2ccccc12	?	5.17µM*	2.59µM*	96.0	?	?
COc1ccc(NC(=O)c2noc3c2CCCC3)cc1Cl	·	-0.8%	-21.8%	·	·	·
CC1CCCN(c2nc3c(c(=O)[nH]c(=O)n3C)n2Cc2ccccc2Cl)C1 (configuration not stated)	-9.8%	?	14.6µM*	6.6	1.4%	-4.0%
CCOCc1cc(CN2CCN(c3ccccc3OC)CC2)c(O)c2ncccc12	·	5.17µM*	5.17µM*	·	·	·
Cc1cnc(C(=O)OCC(=O)Nc2ccc(Br)c(C)c2)cn1	1.9%	-12.1%	-7.9%	4.6	3.1%	15.7%
COc1ccccc1NC(=O)/C(C#N)=C/c1c(C)nn(-c2ccc(F)cc2)c1Cl	-14.5%	13.4%	-10.0%	0.0	3.2%	18.6%
COc1cccc(/C=C/c2ccncc2)c1OC	-1.4%	23.1µM*	?	-8.7	-7.2%	18.2%
